The values below come from PMC4336329 (PLoS ONE, 2015).

About 14,000 (4.5%) of roughly 310,000 compounds showed an effect of 50% or more. The effect is printed as a negative number. The full list was thinned out, with strong results kept by preference.
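Also: peak tail current of the secondary pulse compared with the same well before compound.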

The assay deals with human ether-à-go-go-related gene (hERG) potassium channel (human, UniProt Q12809). As to the kind of experiment: primary screen, population patch clamp on CHO cells stably expressing hERG; higher = less effect of the substance.
Chain of human ether-à-go-go-related gene (hERG) potassium channel (Q12809 whole entry, looked up): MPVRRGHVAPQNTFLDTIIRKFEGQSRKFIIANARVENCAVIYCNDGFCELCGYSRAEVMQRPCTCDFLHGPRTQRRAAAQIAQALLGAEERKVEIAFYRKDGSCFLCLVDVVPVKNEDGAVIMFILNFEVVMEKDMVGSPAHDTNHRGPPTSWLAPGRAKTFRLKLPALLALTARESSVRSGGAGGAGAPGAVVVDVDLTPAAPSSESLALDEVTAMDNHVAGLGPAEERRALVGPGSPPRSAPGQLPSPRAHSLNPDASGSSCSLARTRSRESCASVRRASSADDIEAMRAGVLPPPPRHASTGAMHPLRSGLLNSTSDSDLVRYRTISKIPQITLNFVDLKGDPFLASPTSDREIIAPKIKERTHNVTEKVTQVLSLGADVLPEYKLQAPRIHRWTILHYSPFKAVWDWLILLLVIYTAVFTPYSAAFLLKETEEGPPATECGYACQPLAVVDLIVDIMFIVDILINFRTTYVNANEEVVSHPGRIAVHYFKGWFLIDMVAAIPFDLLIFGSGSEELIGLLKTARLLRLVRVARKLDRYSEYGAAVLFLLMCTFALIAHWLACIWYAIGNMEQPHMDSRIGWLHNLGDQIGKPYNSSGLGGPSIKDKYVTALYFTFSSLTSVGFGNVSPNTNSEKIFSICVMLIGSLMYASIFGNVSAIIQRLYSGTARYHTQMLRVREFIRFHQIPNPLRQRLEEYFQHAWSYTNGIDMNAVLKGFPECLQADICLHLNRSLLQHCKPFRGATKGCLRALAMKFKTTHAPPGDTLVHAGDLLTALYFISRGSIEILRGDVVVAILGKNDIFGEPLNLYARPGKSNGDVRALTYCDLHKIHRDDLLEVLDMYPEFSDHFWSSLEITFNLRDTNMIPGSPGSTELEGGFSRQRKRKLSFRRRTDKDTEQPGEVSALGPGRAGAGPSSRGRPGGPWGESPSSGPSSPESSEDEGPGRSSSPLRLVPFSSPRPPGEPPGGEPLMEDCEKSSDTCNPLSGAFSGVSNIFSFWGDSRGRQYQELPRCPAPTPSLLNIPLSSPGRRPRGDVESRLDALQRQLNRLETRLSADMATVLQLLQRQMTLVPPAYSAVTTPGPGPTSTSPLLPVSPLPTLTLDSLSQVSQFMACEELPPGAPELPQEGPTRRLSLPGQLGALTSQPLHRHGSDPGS
Turning to `O=C(CSc1nnc(-c2ccc(S(=O)(=O)N3CCCC3)cc2)o1)NCc1ccco1`, the “hERG current change (%, negative = inhibition) at 10uM” value is recorded as -7.57%. The figure for `CC1C(=O)C(C)C(c2ccc([N+](=O)[O-])cc2)NC1c1ccc([N+](=O)[O-])cc1` (centres unmarked) is -46%; for `O=C(NCc1ccc(F)cc1)C1Cc2ccccc2CN1C(=O)c1ccco1` (centres unmarked) it is -42.1%; for `CCN1CCN(c2nc(-c3cccnc3)nc3ccccc23)CC1.Cl` it is -55.4%. The figure for `O=C(CN1CCCCCCC1)N/N=C/c1ccc(F)c(F)c1` is -33.7%; for `CC(=O)NC(CC(=O)O)c1ccc(F)cc1` (centres unmarked) it is 0.22%. The figure for `Nc1ccccc1-c1nnc(-c2ccccc2N)n1N` is 8.38%; for `CC(=O)NC1=C(Nc2ccc(N(C)C)cc2)C(=O)c2ccccc2C1=O` it is -9.79%; for `COc1ccc(CN2CCN(Cc3c[nH]c4ccccc34)CC2)cc1.O=C(O)C(=O)O` it is -67.5%. On to `Cc1ccc(S(=O)(=O)N(C)C)cc1NC(=O)COC(=O)Cc1cccs1`, for which the “hERG current change (%, negative = inhibition) at 10uM” value was -74.5%. The figure for `O=C(NCCCN1CCN(Cc2ccccc2)CC1)C1CCN(c2nnc(-n3cccc3)s2)CC1` is -48.5%; for `COc1ccc(C2c3[nH]c4ccccc4c3C[C@H]3C(=O)N(c4ccccc4C(=O)NCCN4CCOCC4)C(=O)N23)cc1` (some centres unmarked) it is -23.7%.

In the case of `CCN(CC)C(=O)c1sc(NC(=O)Cc2cccs2)c(C#N)c1C`, the “hERG current change (%, negative = inhibition) at 10uM” value was -6.24%. Take `COc1ccc(-n2nnnc2SCC(=O)Nc2cc(OC)c([N+](=O)[O-])cc2C)cc1`: the “hERG current change (%, negative = inhibition) at 10uM” value was 42.4%. As for `CC1=CCC2C(=O)N(c3ccc(OC(=O)c4ccco4)cc3)C(=O)C2C1` (centres unmarked), the figure is 12%. The figure for `CC(C(=O)N1CCN(c2ccccc2)CC1)N1C(=O)C2CC=CCC2C1=O` (centres unmarked) is 7.43%. The figure for `O=C(O)CCCC(=O)N1CCN(c2cccc(Cl)c2)CC1` is 2.98%; for `Cc1c(N=C/C=C/c2ccccc2)c(=O)n(-c2ccccc2)n1C` it is 11.1%; for `COc1cccc(NC(=O)c2nnn(CC(=O)Nc3cc(C)cc(C)c3)c2N)c1` it is 13.5%.

As to `O=C1c2oc3ccccc3c(=O)c2C(c2ccccn2)N1Cc1ccccc1` (centres unmarked), the “hERG current change (%, negative = inhibition) at 10uM” value is 5.53%. The figure for `Cc1ccc(C(=O)N/C(=C\c2cccc([N+](=O)[O-])c2)C(=O)NCc2ccncc2)cc1` is -73.3%; for `CCOc1ccc(COC(=O)C2CC(=O)N(CCc3ccccc3)C2)cc1OC` (centres unmarked) it is -21.6%. As for `Cc1ccc(C)c(SCC(=O)NNC(=O)c2ccccc2)c1`, the figure is 9.78%; as for `O=C(CN1CCN(CC(=O)Nc2ccc(-c3ccccc3)cc2)CC1)Nc1ccc(F)cc1`, -66.2%; as for `CCOC(=O)c1cnc2ccc(OC)cc2c1Nc1ccc(N2CCN(C)CC2)cc1`, -18.2%. `CSCCCNC(=O)c1ccccc1OC1CCN(S(C)(=O)=O)CC1`: the “hERG current change (%, negative = inhibition) at 10uM” value was found to be 1.38%. The figure for `CSCC(=O)N1CCCC(N2CCN(c3ccc(F)cc3)CC2)C1` (centres unmarked) is -22.9%; for `CCN(CC(=O)NCC(=O)Nc1cccc(C)c1C)Cc1ccccc1` it is 5.6%; for `Cc1sc2ncnc(N/N=C/c3cccc(O)c3)c2c1C` it is -61.9%.

Regarding `COc1ccc(CNC(=O)COc2ccc(OC)cc2)cc1`, the “hERG current change (%, negative = inhibition) at 10uM” value came to 13.8%. The figure for `CN1C[C@@H]2C(c3ccc(C(F)(F)F)cc3)C3(c4cccnc4)CC2(C3)[C@H]1c1ccccc1` (some centres unmarked) is -60%. The figure for `O=C(COC(=O)C1CCN(S(=O)(=O)c2ccccc2C(F)(F)F)CC1)NCc1ccc(F)cc1` is -8.33%; for `CCOc1ccc(N(CC(=O)NCc2ccccc2)S(=O)(=O)c2ccc(C)cc2)cc1` it is 4.04%. Turning to `CC(C)(OC(=O)c1ccc(C#N)cc1)c1cc2ccccc2c(=O)o1`, the “hERG current change (%, negative = inhibition) at 10uM” value is -73.1%. As for `O=C(NCCCN1CCOCC1)c1ccccc1NS(=O)(=O)c1ccc(F)cc1`, the figure is -41.5%; as for `COc1ccc(C(CCN2CCCC2)c2c(OC)cc(OC)c3c(-c4ccccc4)cc(=O)oc23)cc1` (centres unmarked), -52.7%.

On to `CC(=O)OC[C@]1(OC(C)=O)C[C@@]23CC[C@H]4[C@@](C)(CCC[C@@]4(C)C(=O)O)[C@@H]2CC[C@@H]1C3`, for which the “hERG current change (%, negative = inhibition) at 10uM” value is 4.84%. The figure for `CNC(=O)/C(=C\c1ccc2c(c1)OCO2)NC(=O)c1ccc(Br)cc1` is -56.5%. The figure for `CC1(C)N([O-])C(c2cccs2)=C[N+]1=O` is -7.12%.

Regarding `O=C(CCC(=O)N1CCSc2ccccc21)NCc1ccc(Cl)cc1`, the “hERG current change (%, negative = inhibition) at 10uM” value is -33.8%.

For the molecule `CCN(C(=O)COc1ccccc1C(=O)NCc1ccccc1)C1CCS(=O)(=O)C1` (centres unmarked), the “hERG current change (%, negative = inhibition) at 10uM” value is reported as -22.1%.

For `COc1ccc(OCCCCN2CCC(C)CC2)cc1.O=C(O)C(=O)O`, the “hERG current change (%, negative = inhibition) at 10uM” value is given as -29%. As for `Cl.Clc1ccc(CSC2=NCCCN2)cc1Cl`, the figure is -18.2%; as for `O=C(/C=C/c1ccc(Cl)cc1)N1CCN(Cc2ccccc2)CC1`, -35.6%. As for `COc1ccc(C(=O)N2CCN(Cc3cc(OC)c(O)c(OC)c3)CC2)cc1OC.O=C(O)C(=O)O`, the figure is 8.89%; as for `Cc1ccc(S(=O)(=O)N2CC(=O)NC(=O)C2)cc1`, 6.07%; as for `Cc1nn(CCC#N)c2c1P(=S)(N1CCCC1)OC(c1ccc(F)cc1)=N2` (centres unmarked), -7.21%. As to `Cn1nc(C(F)(F)F)c(/C=N/OC(=O)c2ccccc2Cl)c1SCc1ccccc1Cl`, the “hERG current change (%, negative = inhibition) at 10uM” value is on record as -5.41%.

For `O=C(N/N=C/c1ccc(Cl)c([N+](=O)[O-])c1)c1cc(-c2ccccc2)nc2ccccc12`, the “hERG current change (%, negative = inhibition) at 10uM” value is given as 17.1%. As to `Cc1ccc2c(c1)c(=O)c1c3n2CCN(CC2CO2)C3CC1` (centres unmarked), the “hERG current change (%, negative = inhibition) at 10uM” value is given as 4.27%. With `COC(CNC(=O)CC1C(=O)N(Cc2ccccc2)C(C)c2nc3ccccc3n21)OC` (centres unmarked), the “hERG current change (%, negative = inhibition) at 10uM” value is 9.2%. `O=C(CCN1C(=O)[C@@H]2Cc3ccccc3CN2C1=O)Nc1cccc(F)c1`: the “hERG current change (%, negative = inhibition) at 10uM” value was -13.8%. As for `Cc1cc(NC(=O)CSc2nc(-c3ccccc3)c(C#N)c(=O)[nH]2)no1`, the figure is -0.629%; as for `O=C(COC(=O)Cc1cccs1)Nc1cccc(S(=O)(=O)N2CCOCC2)c1`, 0.0981%; as for `O=C(NCCCN1CCOCC1)c1sc2cc(Cl)ccc2c1Cl`, -69.6%.

On to `CC(=O)N/C(=C\c1cccc([N+](=O)[O-])c1)C(=O)NC(C)C`, for which the “hERG current change (%, negative = inhibition) at 10uM” value was 2.75%. As for `COc1ccc(CCNC(=O)/C(=C/c2cccnc2)NC(=O)c2ccccc2)cc1`, the figure is -47.2%; as for `O=[N+]([O-])c1ccc(CSc2nnc(Cc3ccccc3)n2-c2ccc(F)cc2)cc1`, -48.7%; as for `O=C(Nc1ccccc1N1CCCC1)c1ccc(Br)o1`, -22.4%.

On to `O=C(Nc1ccc(O)cc1)c1cc(S(=O)(=O)N2CCCC2)ccc1Cl`, for which the “hERG current change (%, negative = inhibition) at 10uM” value is -14.9%.

For `N#CCCn1cc(C(=O)O)c(-c2cc3ccccc3o2)n1`, the “hERG current change (%, negative = inhibition) at 10uM” value is 24.6%. The figure for `CC(C)CCNC(=O)c1ccc(Cl)c(N)c1` is 18.9%; for `CC/C(=C\c1oc2cc3ccccc3cc2[n+]1CC)Nc1ccccc1.[I-]` it is -78.1%; for `CC(CN1CCCCC1)OC(=O)/C=C/c1ccccc1.Cl` (centres unmarked) it is -71%.

Turning to `Cc1[nH]c2ccccc2c1C(=O)COC(=O)c1ccc[n+]([O-])c1`, the “hERG current change (%, negative = inhibition) at 10uM” value is listed as 0.499%. As to `CN(CCc1ccccn1)C(=O)c1cccnc1Oc1ccccc1`, the “hERG current change (%, negative = inhibition) at 10uM” value is 11.3%. As for `Br.O=C(CN1C2=NCCN2c2ccccc21)C12CC3CC(CC(C3)C1)C2`, the “hERG current change (%, negative = inhibition) at 10uM” value is reported as -72.7%. As for `CCN(CC)CCN(C(=O)c1ccc(C(=O)c2ccccc2)cc1)c1nc2c(OC)cccc2s1.Cl`, the figure is -68%; as for `COc1ccc2oc(C(=O)NN3C(C)CCCC3C)c(C)c2c1` (centres unmarked), 16.1%; as for `N#C/C=C(/N)c1ccc(Br)cc1`, 7.26%. Take `O=S(=O)([O-])CCC[N+]1(CC#Cc2ccccc2)CCCCC1`: the “hERG current change (%, negative = inhibition) at 10uM” value is 33.8%.

As for `COc1cc2nc(CN3CCN(S(=O)(=O)c4ccc(C)c(C)c4)CC3)[nH]c(=O)c2cc1OC`, the “hERG current change (%, negative = inhibition) at 10uM” value is on record as -16.8%. Take `O=C(CSc1nnc(NC2CCCCC2)s1)NC1CCS(=O)(=O)C1` (centres unmarked): the “hERG current change (%, negative = inhibition) at 10uM” value is -0.507%. As for `O=c1c2cc(NC(=S)N3CCCCC3)ccc2nc2n1CCCCC2`, the “hERG current change (%, negative = inhibition) at 10uM” value was -55.7%. Turning to `CCOC(=O)/C=c1\s/c(=C\c2ccc(C(F)(F)F)cc2)c(=O)n1CC(=O)NCc1ccco1`, the “hERG current change (%, negative = inhibition) at 10uM” value amounted to 5.47%.

Regarding `O=C(COC(=O)c1c[nH]c2ccccc12)Nc1ccc([N+](=O)[O-])cc1`, the “hERG current change (%, negative = inhibition) at 10uM” value is on record as -0.338%. Consider `COc1cccc(C(=O)NC2CC3CCC(C2)N3Cc2ccccc2)c1` (centres unmarked), for which the “hERG current change (%, negative = inhibition) at 10uM” value was -28.7%. As for `CN(C)c1nc(Nc2ccccc2)nc(N(C)C)n1`, the figure is 8.3%; as for `CSCCC(NC(=O)C12CC3CC(CC(C3)C1)C2)C(=O)OCC(=O)c1ccccc1` (centres unmarked), 12.7%; as for `CC(C)Cn1c(N)c(C(=O)COC(=O)CCc2nc3ccccc3c(=O)[nH]2)c(=O)n(C)c1=O`, -36%. Turning to `CCCCn1c(N)c(N(CC(C)C)C(=O)C2CC(=O)N(c3ccc(CC)cc3)C2)c(=O)[nH]c1=O` (centres unmarked), the “hERG current change (%, negative = inhibition) at 10uM” value was 18.8%. For the molecule `O=C(NCCN1CCCCC1)Nc1ccc(Cl)cc1`, the “hERG current change (%, negative = inhibition) at 10uM” value is -33.7%. In the case of `CC1CCCCN1CCCNC(=O)c1nn(C)c2c1CSc1ccccc1-2` (centres unmarked), the “hERG current change (%, negative = inhibition) at 10uM” value is recorded as -67.1%.
